What all share (assay): NCI-60 one-dose screen, 48 h (100 = growth as untreated, 0 = no growth, -100 = all killed)
The subject of assay [1] is HCT-15 colon. The note with it: 10 µM unless noted.
Assay [2] relates to HT29 colon. The note with it: 10 µM unless noted.
Assay [3] has as its system SNB-75 CNS. The conditions noted are these: 10 µM unless noted.
Assay [4] relates to SNB-19 CNS. The conditions noted are these: 10 µM unless noted.
The subject of assay [5] is U251 CNS. The conditions noted are these: 10 µM unless noted.
In assay [6] the test system is PC-3 prostate. The note with it: 10 µM unless noted.
In assay [7] the test system is SK-MEL-5 melanoma. The conditions noted are these: 10 µM unless noted.
Assay [8] deals with UACC-62 melanoma. The conditions noted are these: 10 µM unless noted.
Assay [9] concerns LOX IMVI melanoma. The conditions noted are these: 10 µM unless noted.
Assay [10] has as its system SK-MEL-28 melanoma. The note with it: 10 µM unless noted.
Assay [11] deals with EKVX NSCLC. The conditions noted are these: 10 µM unless noted.
Assay [12] relates to SN12C renal. The conditions noted are these: 10 µM unless noted.
Assay [13] deals with UO-31 renal. The note with it: 10 µM unless noted.
The subject of assay [14] is TK-10 renal. The note with it: 10 µM unless noted.
Assay [15] deals with ACHN renal. The note with it: 10 µM unless noted.
For assay [16], the system named is CAKI-1 renal. The note with it: 10 µM.
The test system of assay [17] is CCRF-CEM leukemia. The note with it: 10 µM unless noted.
In assay [18] the test system is MOLT-4 leukemia. The conditions noted are these: 10 µM unless noted.
Assay [19] concerns A498 renal. The note with it: 10 µM unless noted.

About 83,000 compounds went through this panel and 20% of them were active in at least one assay; those are over-represented in the sample as a whole.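 48-hour exposure, single concentration, 96-well plates; percent growth endpoint where 0 means no net growth. Active: below 10.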 A number with no mark means an inactive call. Calls of active or inactive are those of the source.

The source of these data is PubChem BioAssay (NCI).

As for `CCc1ccc(NC(=O)N[C@@H](Cc2cccc(F)c2)C(=O)N[C@@H]2C(=O)N3CCC[C@H]3C(=O)N3CCCC[C@H]3C(=O)N[C@@H](C)C(=O)N3C[C@H](C)C[C@H]3C(=O)O[C@H]2C)c(F)c1`, the growth is 11.6% in assay [1]; 20.1% in assay [2]; 20.8% in [3]; 27.5% in [4]; 31.1% in assay [5]; 15.1% in [6]. Further, the growth in assay [7] is -20.9% (active); in assay [8] it was 21.1%; in [9], 14.1%; in assay [10], 36.1%; in assay [11] it was 31.1%; in assay [12], 21%. Also, the growth in assay [13] was 26.3%; in [14], 50.3%; in assay [15], 27.4%; in assay [16] it was 17.8%; in assay [17] it was 33.9%; in assay [18], 32%.
Turning to `COc1cc(OC)c(S(N)(=O)=O)cc1C(=O)/C=C/c1ccccc1`, the growth in [1] is 11.3%; in assay [2] it was 25.3%; in assay [3], 77.4%; in assay [4], 47.5%; in [5], 28.5%; in [6] it was 32.9%. In addition, the growth in assay [7] was 23.2%; in assay [8], 42.8%; in assay [9], 3.55% (active); in [10], 58%; in assay [11] it was 77.2%; in [12], 11.3%. In addition, the growth in assay [13] was 33.8%; in assay [14] it was 19.9%; in [15], 27.7%; in assay [16] it was 30.2%; in assay [17] it was 15.1%; in assay [18], 29.2%.
As for `O=C(/C=C/Nc1ccc(S(=O)(=O)O)cc1)c1ccc(F)cc1`, the growth in assay [1] was 96.4%; in assay [2], 103%; in assay [3], 92.4%; in assay [4] it was 93.4%; in assay [5], 98%; in assay [6] it was 96.1%. The growth was 99.2% in [7]; 93.5% in assay [8]; 95.9% in assay [9]; 101% in [10]; 107% in assay [11]; 105% in assay [12]. In addition, the growth in assay [13] was 91.8%; in [14], 97.2%; in assay [15], 101%; in assay [16], 90.4%; in [17] it was 98.5%; in assay [18] it was 102%.
Consider `COc1ccc(-c2nc3cc(Cl)c(Cl)cc3n2CC(=O)N=Nc2c(O)[nH]c3ccc(Cl)cc23)cc1`, for which the growth in [1] was 5.04% (active); in [2] it was 25%; in assay [3], 57.9%; in assay [4], 36.1%; in assay [5] it was 17.1%; in assay [6], 37.6%. Besides, the growth in [7] was 38.3%; in assay [8] it was 38.6%; in assay [9], -58.1% (active); in assay [10], -21.5% (active); in assay [11], 25.7%; in assay [12], 23.2%. In addition, the growth is 8.66% (active) in assay [13]; 60.9% in assay [14]; -33.8% (active) in assay [15]; 13.6% in [16]; 37.4% in assay [17]; 34.5% in assay [18].
For the compound `Fc1ccccc1/C=C(/C1=NCCN1)n1cnc2ccccc21`, the growth in [1] was 93%; in assay [2], 112%; in assay [3] it was 92.2%; in assay [4], 97.6%; in assay [5], 101%; in assay [6] it was 95.7%. Also, the growth in [7] was 106%; in assay [8] it was 94.9%; in assay [9], 90.3%; in assay [10] it was 95.3%; in [11], 95%; in assay [13] it was 85.3%. The growth in [14] is 99.4%; in assay [15], 97%; in assay [16] it was 84.1%; in [17], 108%; in assay [18], 106%.
For the compound `Cc1cn(-c2cc(NC(=O)c3cncc(C#Cc4cnc5ccc(O[C@H]6CCOC6)nn45)c3)cc(C(F)(F)F)c2)cn1`, the growth in [1] is 82.8%; in [2] it was 69%; in assay [3], 92.9%; in [4] it was 117%; in assay [5], 105%; in [6], 96.5%. Further, the growth in assay [7] was 70.6%; in assay [8], 70.6%; in assay [9], 62.6%; in assay [10], 76.3%; in [11], 89.9%; in assay [12], 72%. Also, the growth was 55.7% in assay [13]; 133% in [14]; 87.7% in assay [15]; 88.5% in [16]; 95.6% in assay [17]; 88.9% in [18].
For the compound `CC1CCc2c(sc3nc(SCC(=O)N/N=C/c4cccc(O)c4O)n(-c4ccccc4)c(=O)c23)C1` (configuration not stated), the growth in assay [1] is 85.6%; in assay [2], 105%; in assay [3], 99.2%; in [4], 98.1%; in [5] it was 90.9%; in assay [6] it was 76.8%. Moreover, the growth was 94.1% in assay [7]; 84% in assay [8]; 60.4% in [9]; 78.4% in [10]; 85.6% in [11]; 84% in [12]. The growth in assay [13] was 73.2%; in assay [14], 116%; in assay [15] it was 71.9%; in assay [16], 76.3%; in assay [17], 91.9%; in assay [18], 85%.
`COc1ccc(-c2ccnc3c(C#N)c(Nc4ccccc4)nn23)cc1OC`: the growth in assay [1] is 88.8%; in assay [2] it was 90%; in assay [3], 51.4%; in assay [4], 95.1%; in assay [5], 87.7%; in [6], 89.2%. The growth in [7] was 74.2%; in assay [8], 85.3%; in assay [9], 90.9%; in [10], 90.7%; in assay [11], 98.9%; in assay [13] it was 67.9%. Besides, the growth in assay [14] was 65.8%; in assay [15] it was 86.4%; in assay [16], 60.2%; in [17] it was 93.8%; in assay [18], 84.9%.
As for `CN1CCN(c2ccc(C(=O)/C=C/c3ccc(Cl)c(C(F)(F)F)c3)cc2)CC1`, the growth in [1] is 17%; in [2], 11.6%; in assay [3], 65.3%; in [4], 73.7%; in assay [5], 38.4%; in assay [6] it was 43.4%. The growth in [7] is 74.3%; in [8] it was 75.4%; in [9], 12.8%; in assay [10], 87.2%; in [11] it was 70.2%; in assay [13], 50.5%. Moreover, the growth in assay [14] was 102%; in assay [15], 65.7%; in assay [16], 64.1%; in [19], 81.6%; in [17] it was 11%; in [18], 41.6%.
For `CC(C)(C)CC(C)(C)n1nnnc1C(Nc1ccccc1)c1cc2cccc3ccc4cccc1c4c32` (configuration not stated), the growth in [1] is 78.5%; in [2], 70.7%; in assay [3] it was 99.9%; in assay [4], 95.1%; in [5], 88.7%; in assay [6] it was 50.4%. Further, the growth was 89.6% in assay [7]; 67.4% in assay [8]; 85.1% in [9]; 90% in assay [10]; 73.5% in assay [11]; 78.4% in [12]. Also, the growth in assay [13] is 73.1%; in assay [14], 94.6%; in [15], 87.5%; in assay [16], 55.8%; in [17] it was 86.7%; in [18], 73.2%.
`CC(=O)Oc1ccc(CCN2C(=O)CSC2=S)cc1`: the growth in assay [1] is 62.3%; in assay [2] it was 107%; in [3], 103%; in [4] it was 94.9%; in assay [5], 104%; in assay [6], 78.2%. Moreover, the growth was 86% in [7]; 85.7% in assay [8]; 41.6% in assay [9]; 90.6% in [10]; 97.3% in assay [11]; 69% in assay [12]. Further, the growth in [13] is 76.8%; in assay [14], 57.9%; in assay [15], 93.6%; in assay [16], 81.6%; in assay [17], 57.9%; in [18], 88.2%.
Regarding `Cc1ccc(NC(=O)c2cc(/C=C/C(=O)NO)cc(C(F)(F)F)c2)cc1Nc1nccc(-c2cccnc2)n1`, the growth in [1] is 55.2%; in [2], 7.3% (active); in assay [3], -5.81% (active); in [4], -0.0394% (active); in [5] it was -65.1% (active); in assay [6], 18.9%. For the same compound, the growth in assay [7] was -88% (active); in [8], -41.3% (active); in assay [9], -68.2% (active); in [10], -7.78% (active); in assay [11], 28%; in assay [12], 2.25% (active). Also, the growth in assay [13] was 18.8%; in assay [14], 15.2%; in [15], 18.5%; in [16] it was 6.2% (active); in [17], 5.21% (active); in [18], 5.15% (active).
As to `COc1ccc(NC(=O)[C@H](C)NC(=O)OC(C)(C)C)cc1C(=O)Nc1cccc(-c2cc(=O)c3c(OC)c(OC)c(OC)cc3o2)c1`, the growth was 3.87% (active) in assay [1]; -10.5% (active) in assay [2]; -18.3% (active) in assay [3]; 16.9% in [4]; -34.1% (active) in assay [5]; -36.9% (active) in assay [6]. Further, the growth in [7] was -91.1% (active); in assay [8] it was -40.8% (active); in assay [9], -73.7% (active); in [10] it was 0.755% (active); in assay [11], 3.7% (active); in [13] it was 16.8%. Further, the growth in [14] was -3.36% (active); in [15] it was 10.3%; in assay [16], 17.4%; in assay [19], -53.3% (active); in assay [17], 3.69% (active); in assay [18] it was 7.83% (active).
